This assay can be described thus: qHTS Assay for Identifying a Potential Treatment of Ataxia-Telangiectasia: Secondary assay (no NCS) hit validation.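 Also: phosphorylated KAP1 signal as a proxy for ATM-like kinase activity.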 In short, it runs like this: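 Without NCS-induced DNA breaks, ATM-like activity scored as phospho-KAP1 AlphaLISA signal (pKAP1/total KAP1 bead pair) in ATM-null F2112 fibroblasts; compound series up to 76.7 uM final, 37C incubation, lysates read on AlphaScreen protocol.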
(In general: qHTS replaces the single test concentration by a dilution series.)

Experimental findings from PubChem BioAssay AID493201 (National Center for Advancing Translational Sciences (NCATS), 2011) are described below.

Structures are written as SMILES. Records with an inconclusive call do not appear. A call without a number means that no potency is given here. Active and inactive are the calls of the source. Calls follow the shape of the dose curve; as a rule, active = well fitted activation curve with a large enough effect; inconclusive = small, poorly fitted or top-dose-only effect; inactive = no such curve, though single readings can be large or run the other way.
Potency is read from the fitted curve at half-maximal effect.

Regarding `Cc1ccc(NC(=O)NC(=O)N(C(C)C)S(C)(=O)=O)nc1`, the Potency entry is “inactive”.

In the case of `CCC12CN(C(=O)c3ccc([N+](=O)[O-])cc3)CC(CC)(CN(C(=O)c3ccc([N+](=O)[O-])cc3)C1)C2=O`, the Potency is 0.207 µM (active).

As for `CC12CCC(C(=O)NNc3ccc([N+](=O)[O-])cc3)(OC1=O)C2(C)C` (configuration not stated), the Potency entry is “inactive”.

Regarding `Cc1ccc2c(c1)sc(=NC(=O)C1CC1)n2C`, the Potency result was “inactive”.

As for `O=C(CCCn1nnnc1CN1CCOCC1)N1CCC(c2ccc(F)cc2)C1` (configuration not stated), the Potency entry was “inactive”.

Regarding `CCN(c1ccccc1)S(=O)(=O)c1ccc(Cl)c(C(=O)N(CC2CCCO2)C2CCS(=O)(=O)C2)c1` (configuration not stated), the Potency is 14.6 µM (active).

As for `CCCc1nn(C)c(C(=O)Nc2ccc(C(C)(C)C)cc2)c1Cl`, the Potency result was “inactive”.

Regarding `CCc1ccc(C2c3[nH]c4ccccc4c3CCN2C(=O)c2cc[n+]([O-])cc2)cc1` (configuration not stated), the Potency result is “inactive”.

With `COc1ccc(CNC(=O)COc2cccnc2[N+](=O)[O-])cc1OC`, the Potency entry was “inactive”.

`OC1(CC#CCN2CCCCC2)c2ccccc2-c2ccccc21`: the Potency result was “inactive”.

As for `COc1ccc(Cl)cc1NC(=O)C[n+]1cccc(C)c1`, the Potency result was “inactive”.

In the case of `CC1=C/C(=C\C=C(C#N)C#N)N(C)c2ccccc21`, the Potency result was “inactive”.

For the molecule `CCOc1cc(/C=C/c2nc3ccccc3c(=O)[nH]2)ccc1O`, the Potency result is “inactive”.

Regarding `CC(C)Nc1nc(Oc2ccc(=O)n(-c3ccccc3)n2)nc(N(C)C)n1`, the Potency result is “inactive”.

For the molecule `O=C(NCCCN1CCOCC1)c1ccc2c(c1)N(Cc1cccc(F)c1)C(=O)c1ccccc1S2`, the Potency result is “inactive”.

As for `CC(Oc1ccccc1)C(=O)Nc1cccc(NC(=O)c2ccco2)c1` (configuration not stated), the Potency entry is “inactive”.

In the case of `CCCCN(c1nc2ccccc2nc1Cl)S(=O)(=O)c1ccc(C)cc1`, the Potency result was “inactive”.
